In PubChem BioAssay AID588726 (The Scripps Research Institute Molecular Screening Center, 2011) one finds inhibition data, which are given here for 91 compounds.

The structures appear in SMILES notation. Out of some 360,000 compounds screened, about 8,200 (2.3%) were called active. The list comes from a sample in which actives are over-represented; it also holds similar structures and randomly drawn compounds. A number with no mark means an inactive call. No stated cut-off is given here; in the data, active means inhibition above about 27%; inactive means the rest.

The assay deals with Fructose-bisphosphate aldolase (Mycobacterium tuberculosis (strain ATCC 25618 / H37Rv)) (UniProt P9WQA3). As to the kind of experiment: M. tuberculosis aldolase activity blockers – biochemical, fluorescence, strain H37Rv, primary screen (AID 588726).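 Further: 0% = vehicle and 100% = reference inhibitor.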 Conditions: purified M. tuberculosis FBA, fluorescence read-out, at 1 µM, active compounds read high.
Fructose-bisphosphate aldolase (Mycobacterium tuberculosis (strain ATCC 25618 / H37Rv)), sequence (P9WQA3 whole entry, looked up): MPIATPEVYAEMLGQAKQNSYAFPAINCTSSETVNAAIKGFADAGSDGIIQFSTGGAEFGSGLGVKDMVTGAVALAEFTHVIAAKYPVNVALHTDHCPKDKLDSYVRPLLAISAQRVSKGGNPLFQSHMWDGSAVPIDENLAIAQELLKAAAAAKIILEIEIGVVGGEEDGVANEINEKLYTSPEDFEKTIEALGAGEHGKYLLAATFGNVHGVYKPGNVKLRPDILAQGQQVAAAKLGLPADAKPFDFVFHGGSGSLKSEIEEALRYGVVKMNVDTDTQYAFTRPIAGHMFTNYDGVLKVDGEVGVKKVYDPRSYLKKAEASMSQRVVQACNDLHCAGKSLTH
The inhibition is the drop in the measured response relative to a control, in per cent. With `Cc1oc(CC(C)C)c(CN2CCCC2)c1C(=O)O`, the inhibition was -9.07%.

Take `CC12CCC(C(=O)N3CCN(c4ncccn4)CC3)(c3nc4ccccc4nc31)C2(C)C` (stereo unspecified): the inhibition is 30% (active).

Turning to `CCOc1ccccc1N(CC(=O)NC1CCCCC1)C(=O)CCCC(=O)Nc1ccccn1`, the inhibition is -0.58%.

As to `Cc1nc(N=C(N)N)nc2c(C)cccc12`, the inhibition is 8%.

For the compound `COCCCN1C(=O)C(=O)/C(=C(/O)c2ccc(S(=O)(=O)N3CCOCC3)cc2)C1c1ccc(F)cc1` (stereo unspecified), the inhibition was 4.42%.

Turning to `Cc1ccc(-c2cn3cc(C)ccc3n2)cc1`, the inhibition is 56% (active).

On to `CC(C)(C)OC(=O)Nc1ccc([C@@H](NC(=O)OC(C)(C)C)C(=O)OC(C)(C)C)cc1`, for which the inhibition is -1.85%.

As to `CC(C)(C)NS(=O)(=O)NC(=O)C1=C(N2CCCC2)COC1=O`, the inhibition was -4.63%.

In the case of `COC(=O)c1ccc(CN2CCC(CO)(Cc3ccc(OC)cc3)CC2)cc1`, the inhibition was 8.41%.

In the case of `Cc1cccc(-n2cc(CN3CCN(C(=O)c4ncn[nH]4)CC3)c(-c3cccc(F)c3)n2)c1`, the inhibition was -3.35%.

In the case of `Cc1ccc(C2=NN(C(=O)CSc3nc(N)cc(N)n3)C(c3ccco3)C2)cc1` (stereo unspecified), the inhibition was 0.79%.

`Cc1cccc(NC(=O)Cc2ccc(Br)cc2)n1`: the inhibition was -1.42%.

As for `COCCCNS(=O)(=O)c1cccc(S(=O)(=O)c2cccc(S(=O)(=O)NCCCOC)c2)c1`, the inhibition is 0.27%.

Consider `Cc1c(NC(=O)C(C)OC(=O)c2ccccc2O)c(=O)n(-c2ccccc2)n1C` (stereo unspecified), for which the inhibition is -3.77%.

For `N#CCC(=O)NC1CCC(CC2CCC(NC(=O)CC#N)CC2)CC1` (stereo unspecified), the inhibition is 3.18%.

On to `COc1ccc(-c2nn(-c3ccccc3)cc2CN2CCCO2)c(F)c1`, for which the inhibition is -2.2%.

As to `Cc1cn(C2OC[C@@H](O)[C@@H]2CO)c(=O)[nH]c1=O` (stereo partly specified), the inhibition was 0.66%.

As for `CC(C)c1ccc(N(C(=O)c2ccco2)C(C(=O)NC2CCCC2)c2cccnc2)cc1` (stereo unspecified), the inhibition is -3.97%.

With `COc1ccc(-c2ccc(CCC(=O)O)n2-c2ccc(O)cc2)cc1`, the inhibition is -1.15%.

Regarding `Cc1ccn2c(c1)nc(=O)c1cc(S(=O)(=O)N3CCC(C)CC3)ccc12`, the inhibition is 29.3% (active).

On to `CCOc1ccc(C(C)=O)cc1COC(=O)CN1C(=O)NC2(CCCC2)C1=O`, for which the inhibition is -0.88%.

Consider `COc1ccc(/C=N/n2c(C)cc(C)cc2=O)cc1`, for which the inhibition is 3.54%.

In the case of `CCCCCN1CC(O)=C(c2ccccc2)C1=N`, the inhibition was -3.67%.

Turning to `CCCc1cc(=O)n2[nH]c(SCc3ccccc3)nc2n1`, the inhibition is -0.14%.

Regarding `COc1ccc(N(C(=O)c2snc(C(N)=O)c2N)C(C(=O)NC2CCCC2)c2ccc(C)o2)c(OC)c1` (stereo unspecified), the inhibition is 2.34%.

As to `CC(Oc1cc2oc(=O)c3c(c2cc1Cl)CCCC3)C(=O)NCc1ccncc1` (stereo unspecified), the inhibition is 26.1%.

Turning to `COc1cccc2cc(S(=O)(=O)c3ccc(C)cc3)/c(=N/NS(=O)(=O)c3ccc(C)cc3)oc12`, the inhibition is -1.11%.

Consider `CCC(O)C1CCN(Cc2cn(-c3ccc(OC)cc3)nc2-c2cccc(F)c2)CC1` (stereo unspecified), for which the inhibition was 23.7%.

As for `Cc1ccc(S(=O)(=O)NCc2ccc(C(=O)NC3CCC(C)CC3)cc2)cc1` (stereo unspecified), the inhibition was -7.12%.

Turning to `CN(c1ccc2nc3ccccc3c(=O)n2n1)C1CCCCC1`, the inhibition was 1.09%.

Regarding `COC(=O)C(NS(=O)(=O)c1ccc(F)cc1)c1ccccc1` (stereo unspecified), the inhibition is 1.52%.

Consider `Cc1nc2ccc(S(=O)(=O)NCC(=O)O)cc2s1`, for which the inhibition was 0.49%.

On to `COc1cc2c(cc1OC)CC1(CCCCC1)N=C2`, for which the inhibition is 45% (active).

Regarding `CN(CCNC(=O)c1cc2c(-c3ccccc3F)nn(C)c2s1)C1CCCCC1`, the inhibition was 73.3% (active).

Take `NC(=O)CCN1CCN(S(=O)(=O)/C=C/c2ccccc2)CC1`: the inhibition is 1.59%.

Take `COC(=O)CSc1nc(C)c2ccc(OC)cc2n1`: the inhibition was 30.8% (active).

Regarding `COc1ccc(-c2coc3c(C(=O)NC(C)C)cccc23)c(C)c1`, the inhibition is -2.36%.

In the case of `Cc1cc(C)c2c(c1)NP(=S)(c1ccccc1)N2` (stereo unspecified), the inhibition was 34.4% (active).

For `COc1ccc(-n2c(C)nn(CC3CC3)c2=O)cc1`, the inhibition is -1.25%.

Take `CC(C)=CCc1c(O)c(CC=C(C)C)c2occ(-c3ccc(O)cc3)c(=O)c2c1O`: the inhibition was -0.11%.

Regarding `COC(=O)c1c(C(=O)OC)c(-c2cccc(C)c2)n2c1CS(=O)C2` (stereo unspecified), the inhibition was -0.62%.

As for `CN1CCn2cnc(C(=O)NCC(=O)OC(C)(C)C)c2C1=O`, the inhibition is -1.37%.

As to `CCn1c(CSc2nc(C)cc(C)n2)nnc1SCC(N)=O`, the inhibition was -3.73%.

For the compound `COCCNC(=O)c1ccc2nc(Cc3ccc(OC)c(OC)c3)oc2c1`, the inhibition is 2.67%.

Take `CCN(CC)CCCNC(=O)c1cc(-c2cccc(Cl)c2)on1`: the inhibition is 0%.

As for `CCCN(C(=O)CSc1nnnn1C)c1c(N)n(Cc2ccccc2)c(=O)[nH]c1=O`, the inhibition was 9.36%.

Consider `COC(=O)c1onc(-c2c(OC)cc(OC)cc2OC)c1C(=O)OC`, for which the inhibition is -3.51%.

With `COc1ccccc1CNC(=O)COC(=O)CNS(=O)(=O)c1ccc(NC(C)=O)cc1`, the inhibition is -1.17%.

In the case of `Cc1cc(-c2ccccc2)nc(N2CCC(C(=O)NC34CC5CC(CC(C5)C3)C4)CC2)n1`, the inhibition is 170% (active).

In the case of `CCOC(=O)N1CCN(CC(=O)Nc2ccc(F)cc2)CC1`, the inhibition is -0.85%.

As for `CCCn1nc2cc(C(=O)NCc3ccccc3)ccc2c1OCC`, the inhibition was 57.5% (active).

Take `Cc1ccccc1NC(=O)Cn1c(=O)n(CC2CCCO2)c(=O)c2ccccc21` (stereo unspecified): the inhibition is 2.56%.

In the case of `Cc1c(C)n2c(SCC(=O)N3CCCC3)nnc2[nH]c1=O`, the inhibition is -0.46%.

For the compound `Clc1ccc2c(c1)C1=C(C(c3ccncc3)O2)C(c2ccc(Br)cc2)n2ncnc2N1` (stereo unspecified), the inhibition is 1.95%.

Take `COc1ccc(CNC(=O)c2cc(=O)c3c(C)cc(C)cc3o2)cc1`: the inhibition was -0.13%.

As for `COCc1cc(=O)oc2cc(NS(=O)(=O)c3ccc(C)cc3)ccc12`, the inhibition was 62.4% (active).

For the compound `CC(=O)Nc1ccc(-c2cn3cccnc3n2)cc1`, the inhibition was 566% [above what the read-out allows, likely interference] (active).

`O=C(NCC1CC1)c1onc(CSc2ccccc2)c1C(=O)NCC1CC1`: the inhibition was 3.54%.

`OCC(O)CN(c1ccccc1)c1ccccc1` (stereo unspecified): the inhibition is 5.53%.

For the compound `CC(CO)NCC12CC3CC(CC(C3)C1)C2` (stereo unspecified), the inhibition was -1.08%.

`COC(=O)c1c(C)oc2ccc(N(C(=O)Oc3ccccc3)S(=O)(=O)c3ccccc3)cc12`: the inhibition is -6.44%.

For `CC(C)C(C)(C#N)NC(=O)CSc1nc2scc(-c3ccccc3)c2c(=O)[nH]1` (stereo unspecified), the inhibition was -1.25%.

For `O=C(COc1ccc2ccccc2c1)N1CCN(C(=O)c2cccs2)CC1`, the inhibition was -0.2%.

Consider `COCc1cc(=O)[nH]c(-c2ccc(C(F)(F)F)cc2)n1`, for which the inhibition was 2.51%.

`CCC(=O)Nc1c(S(=O)(=O)c2ccccc2)c2nc3ccccc3nc2n1Cc1ccccc1`: the inhibition was 71.7% (active).

As for `CSCCC(NC(=O)c1ccco1)C(=O)NCCc1ccc(F)cc1` (stereo unspecified), the inhibition is 0.46%.

For `CCCCC(=O)Nc1ccc(C(=O)NCCCn2ccnc2)cc1`, the inhibition is -1.64%.

Regarding `CCCCn1c(N)c(N(CC(C)C)C(=O)c2cnc(C)cn2)c(=O)[nH]c1=O`, the inhibition is 0.47%.

Consider `O=C(NNC(=O)C1CCN(c2ncccn2)CC1)c1ccccc1`, for which the inhibition is 1.54%.

As for `COc1ccc2c(C)c(CCC(=O)NC3CC3)c(=O)oc2c1C`, the inhibition is 162% (active).

With `COC(=O)CCNC(=O)c1ccc2[nH]c(C)c(C)c2c1`, the inhibition was 4.35%.

On to `Cc1cc(NC(=O)CN2C(=O)NC(CCc3ccccc3)C2=O)no1` (stereo unspecified), for which the inhibition was 0.86%.

`CCNC(=S)Nc1ccc2c(c1)c(=O)n(C)n2Cc1ccc(Cl)cc1`: the inhibition was 59.7% (active).

For `COC(=O)c1cc(-c2cccs2)nc2ccccc12`, the inhibition was 31.1% (active).

For the compound `Cc1ccc(-n2nc(-c3ccco3)cc2C(=O)NCc2cccnc2)cc1`, the inhibition is -1.53%.

Regarding `O=C(c1ccccc1Cl)N(Cc1ccccc1F)N1C(=O)CCCC1=O`, the inhibition is -2.23%.

For the compound `O=C(CNC(=O)OCc1ccccc1)Oc1cc2oc(=O)cc(-c3ccccc3)c2cc1Cl`, the inhibition was 36.7% (active).

`CC1CC(C)(C)CC2(C1)NC(=O)N(CC(=O)Nc1nccs1)C2=O` (stereo unspecified): the inhibition was 1.81%.

With `Cc1ccc(NC2(C#N)C(=O)Nc3ccccc32)cc1` (stereo unspecified), the inhibition is -3.14%.

On to `C[C@H](OC(=O)n1ccnc1)[C@@H]1O[C@@]2(C)CCC[C@@H]1O2`, for which the inhibition was -0.83%.

In the case of `COc1cccc(Cn2cnc3c([N+](=O)[O-])c(C)c(C)cc32)c1`, the inhibition is -3.25%.

For the compound `COc1ccc(-n2cnc3cc(NCc4ccco4)ccc32)cc1`, the inhibition is -1.49%.

Turning to `CCCCC1N2CC3([N+](=O)[O-])CN1CC([N+](=O)[O-])(C2)C3(C)C` (stereo unspecified), the inhibition was 2.82%.

For the compound `CCN(CC(=O)NCc1cccs1)c1nnnn1-c1ccccc1`, the inhibition is -0.27%.

In the case of `CCC(=O)Nc1cccc(C2=NOC3(C2)C[C@@H](C(N)=O)N(C(=O)c2cc([N+](=O)[O-])cc([N+](=O)[O-])c2C)C3)c1` (stereo partly specified), the inhibition was -2.54%.

With `CC1(C)OC(=O)C(=CNC(CO)C(=O)O)C(=O)O1` (stereo unspecified), the inhibition was -1.2%.

As for `O=C(Cc1cccs1)NCc1cccc(C(F)(F)F)c1`, the inhibition was 2.86%.

`O=C(CSc1nnc(-c2ccncc2)n1C1CCCCC1)Nc1ccccc1`: the inhibition is -1.22%.

As for `CN1OC(COC(=O)c2ccc(Cl)cc2)CC1c1ccccc1` (stereo unspecified), the inhibition was 0.19%.

For `O=C(Nc1cccnc1)c1noc2c1CCCCC2`, the inhibition is 1.31%.

As to `CCCc1cc(=O)oc2c(C)c(OCC(=O)N3CCC(C(=O)O)CC3)ccc12`, the inhibition was 44.1% (active).
